Values joined by “and” are separate entries in the source; they are usually repeats but may differ in a detail not shown here. Equal entries are not always repeated. Some structures have more than one record in an assay (separate samples or runs), and their calls can disagree. Active and inactive are the calls of the source. Rule for the calls: active = hit-call score of the fitted dose curve at least 0.9, where 1 is the maximum; inactive = score below 0.9.
How the values were obtained:
[1] = APR_HepG2_NuclearSize_72hr: Apredica 72-hour HepG2 Assay for Nuclear Size (AID 2282925); conditions: high-content imaging, actives raise or lower the signal
Procedure, shortened: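 Read-out: nuclear diameter from Hoechst 33342 images (ArrayScan, 20x, six fields/well), via cell-cycle image analysis. HepG2 were dosed 0.39–200 uM for 72 hr in 0.5% DMSO. Bidirectional fit relative to DMSO.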

[2] = ATG_CRE_CIS: Attagene CIS-FACTORIAL HepG2 Assay for human cAMP Responsive Element (CRE) binding protein 3 (AID 2282926); conditions: HepG2 CRE cis-reporter, Attagene multiplexed mRNA; actives raise or lower the signal
Procedure, shortened: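 Cells carrying cis-regulated reporter constructs respond through their own endogenous factors. After 24 h treatment, RNA is reverse-transcribed, amplified, labelled and sized by capillary electrophoresis; up- and down-regulation are both scored against vehicle.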

[3] = molecular target: CCAAT/enhancer-binding protein beta (Homo sapiens) (UniProt P17676); assay: ATG_C_EBP_CIS: Attagene CIS-FACTORIAL HepG2 Assay for human CCAAT/Enhancer Binding Protein (C/EBP) beta (AID 2282927); conditions: HepG2 Attagene cis-factorial transcription factor reporter; actives raise or lower the signal
CCAAT/enhancer-binding protein beta (Homo sapiens), sequence (P17676 whole entry, looked up): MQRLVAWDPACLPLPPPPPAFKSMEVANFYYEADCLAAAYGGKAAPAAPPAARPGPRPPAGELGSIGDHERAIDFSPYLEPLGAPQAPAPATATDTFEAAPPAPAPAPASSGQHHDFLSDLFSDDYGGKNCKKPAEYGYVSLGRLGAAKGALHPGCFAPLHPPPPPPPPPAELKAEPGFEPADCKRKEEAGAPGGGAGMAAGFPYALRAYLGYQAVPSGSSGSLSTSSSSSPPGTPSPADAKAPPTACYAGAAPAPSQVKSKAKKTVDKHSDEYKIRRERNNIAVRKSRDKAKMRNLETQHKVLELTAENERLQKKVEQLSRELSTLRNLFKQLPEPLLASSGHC
Procedure, shortened: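 HepG2, transient MRTU transfection, 24 h treatment. RT-PCR plus CE fluorescence; DMSO negative control, bidirectional fit.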

[4] = ATG_CMV_CIS: Attagene CIS-FACTORIAL HepG2 Assay for human CMV (Internal Marker) (AID 2282928); conditions: HepG2 CMV promoter reporter, transcription factor profiling; actives raise or lower the signal;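 note: endpoint acts as a background internal control marker rather than a target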
Procedure, shortened: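 Bidirectional fits against DMSO are applied to reporter mRNA, read by RT-PCR with capillary electrophoresis, from HepG2 cells exposed 24 h. The endpoint serves as an internal CMV background marker within the cis-factorial reporter panel.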

[5] = ATG_DR4_LXR_CIS: Attagene CIS-FACTORIAL HepG2 Assay for human Liver X Receptor (LXR), DR4 submotif (AID 2282929); conditions: HepG2 Attagene DR4 cis-reporter, mRNA transcription; actives raise or lower the signal
Procedure, shortened: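 HepG2 cells transiently transfected with cis-promoter-driven multiplexed reporter units (DR4 element) were dosed for 24 h. Reporter mRNA was quantified by RT-PCR, fluorescent primer extension, HpaI digestion and capillary electrophoresis; bidirectional fitting versus DMSO baseline.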

[6] = molecular target: Aryl hydrocarbon receptor (Homo sapiens) (UniProt P35869); assay: ATG_Ahr_CIS: Attagene CIS-FACTORIAL HepG2 Assay for human Aryl Hydrocarbon Receptor (Ahr) (AID 2282930); conditions: HepG2 AhR cis-factorial reporter transcription; actives raise or lower the signal
Aryl hydrocarbon receptor (Homo sapiens), sequence (P35869 whole entry, looked up): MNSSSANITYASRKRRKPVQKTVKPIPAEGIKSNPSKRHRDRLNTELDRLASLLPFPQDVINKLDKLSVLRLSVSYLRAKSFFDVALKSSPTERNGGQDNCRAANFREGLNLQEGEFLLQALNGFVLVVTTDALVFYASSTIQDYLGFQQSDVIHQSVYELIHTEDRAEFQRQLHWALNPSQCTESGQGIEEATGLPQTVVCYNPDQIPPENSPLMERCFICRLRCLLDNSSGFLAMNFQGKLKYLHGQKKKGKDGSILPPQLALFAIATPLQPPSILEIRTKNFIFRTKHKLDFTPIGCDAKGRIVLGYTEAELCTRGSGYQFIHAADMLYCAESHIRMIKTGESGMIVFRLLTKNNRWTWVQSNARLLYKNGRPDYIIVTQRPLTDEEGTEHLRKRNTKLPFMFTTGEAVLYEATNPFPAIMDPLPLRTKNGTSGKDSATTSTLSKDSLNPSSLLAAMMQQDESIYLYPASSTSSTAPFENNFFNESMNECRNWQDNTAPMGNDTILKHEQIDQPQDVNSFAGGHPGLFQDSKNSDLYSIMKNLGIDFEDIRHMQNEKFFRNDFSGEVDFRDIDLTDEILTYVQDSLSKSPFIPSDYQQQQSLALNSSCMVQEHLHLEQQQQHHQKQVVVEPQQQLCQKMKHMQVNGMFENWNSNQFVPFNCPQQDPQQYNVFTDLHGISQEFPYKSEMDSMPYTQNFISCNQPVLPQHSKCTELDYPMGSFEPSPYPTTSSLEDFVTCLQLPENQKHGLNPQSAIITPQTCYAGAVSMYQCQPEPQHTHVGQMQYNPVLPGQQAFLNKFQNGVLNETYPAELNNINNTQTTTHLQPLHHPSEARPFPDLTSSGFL
Procedure, shortened: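 Endogenous factor activity is tracked through cis-promoter reporter units transfected into HepG2 cells. Transcript levels at 24 h are read by fluorescent RT-PCR and capillary electrophoresis, with activity in either direction scored relative to DMSO.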

[7] = ATG_AP_1_CIS: Attagene CIS-FACTORIAL HepG2 Assay for human Activator Protein 1 (AP-1) (AID 2282931); conditions: HepG2 Attagene cis-factorial AP-1 reporter mRNA; actives raise or lower the signal
Procedure, shortened: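 HepG2 cells transiently transfected with cis-element-driven multiplex reporter units; 24 h compound exposure. Reporter mRNA quantified by RT-PCR, FAM-labelled fragments resolved by capillary electrophoresis; bidirectional fit versus DMSO baseline.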

[8] = ATG_AP_2_CIS: Attagene CIS-FACTORIAL HepG2 Assay for human Activator Protein 2 (AP-2) (AID 2282932); conditions: HepG2 AP-2 cis-reporter, Attagene transcription factor profiling; actives raise or lower the signal
Procedure, shortened: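 Read-out: fluorescent reporter mRNA via RT-PCR and capillary electrophoresis, 24 h post-dose in transiently transfected HepG2. Endogenous factors drive cis-promoter reporters; gain or loss of signal fitted bidirectionally against DMSO.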

[9] = ATG_BRE_CIS: Attagene CIS-FACTORIAL HepG2 Assay for human Bone Morphogenetic Protein (BMP) Response Element (BRE) (AID 2282933); conditions: HepG2 BMP response element reporter, Attagene transcription factor profiling; actives raise or lower the signal
Procedure, shortened: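 A HepG2 multiplex reporter system measured inducible reporter mRNA 24 h post-dosing. Detection: RT-PCR, 6-FAM primer extension, HpaI digestion, capillary electrophoresis. Activity fitted bidirectionally relative to DMSO.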

[10] = molecular target: Retinoic acid receptor alpha (Homo sapiens) (UniProt P10276); assay: ATG_DR5_RAR_CIS: Attagene CIS-FACTORIAL HepG2 Assay for human Retinoic Acid Receptor Alpha (RARE), DR5 submotif (AID 2282934); conditions: HepG2 Attagene cis-factorial RARE DR5 reporter, mRNA; actives raise or lower the signal;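 for AC50: reporter responds to endogenous RAR alpha beta and gamma in HepG2 not RARA alone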
Retinoic acid receptor alpha (Homo sapiens), sequence (P10276 whole entry, looked up): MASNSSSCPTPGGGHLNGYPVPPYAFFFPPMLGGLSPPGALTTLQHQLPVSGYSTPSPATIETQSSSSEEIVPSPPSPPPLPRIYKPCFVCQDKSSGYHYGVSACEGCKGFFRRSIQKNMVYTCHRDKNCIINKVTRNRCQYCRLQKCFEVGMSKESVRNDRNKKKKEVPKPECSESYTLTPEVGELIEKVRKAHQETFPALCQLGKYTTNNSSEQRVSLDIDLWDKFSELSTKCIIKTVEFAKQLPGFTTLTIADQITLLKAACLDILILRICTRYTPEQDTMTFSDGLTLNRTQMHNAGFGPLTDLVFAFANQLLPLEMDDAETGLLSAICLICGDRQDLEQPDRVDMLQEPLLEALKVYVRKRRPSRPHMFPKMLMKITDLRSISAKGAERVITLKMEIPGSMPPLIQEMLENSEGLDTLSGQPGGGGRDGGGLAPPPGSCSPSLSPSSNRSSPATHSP
Procedure, shortened: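 After 24 h of chemical exposure, transiently transfected HepG2 cells were lysed for total RNA; the DR5-regulated reporter transcript was quantified via RT-PCR and capillary electrophoresis, with activity fitted bidirectionally against DMSO.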

[11] = molecular target: Transcription factor E2F1 (Homo sapiens) (UniProt Q01094); assay: ATG_E2F_CIS: Attagene CIS-FACTORIAL HepG2 Assay for human E2F Transcription Factor 1 (AID 2282935); conditions: HepG2 Attagene cis-reporter, E2F reporter RNA transcripts; actives raise or lower the signal
Transcription factor E2F1 (Homo sapiens), sequence (Q01094 whole entry, looked up): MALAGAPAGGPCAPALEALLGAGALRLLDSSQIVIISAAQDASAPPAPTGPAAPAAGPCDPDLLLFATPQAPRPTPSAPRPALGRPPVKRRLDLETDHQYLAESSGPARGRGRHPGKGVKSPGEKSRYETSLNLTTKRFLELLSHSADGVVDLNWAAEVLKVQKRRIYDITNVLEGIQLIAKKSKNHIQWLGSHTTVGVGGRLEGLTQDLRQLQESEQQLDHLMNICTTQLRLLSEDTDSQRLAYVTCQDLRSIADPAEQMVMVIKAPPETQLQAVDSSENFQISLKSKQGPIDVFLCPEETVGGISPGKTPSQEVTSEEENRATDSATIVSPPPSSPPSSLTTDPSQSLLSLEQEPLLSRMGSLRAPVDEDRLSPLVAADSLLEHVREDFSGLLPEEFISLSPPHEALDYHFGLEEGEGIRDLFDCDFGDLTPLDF
Procedure, shortened: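 Transient MRTU transfection of HepG2; 24 h compound exposure; RNA → oligo(dT) RT → PCR → FAM label → HpaI cut → CE fluorescence. Gain/loss of signal fit against DMSO.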

[12] = ATG_E_Box_CIS: Attagene CIS-FACTORIAL HepG2 Assay for human Enhancer Box (E-box) (AID 2282936); conditions: HepG2 E-box cis-reporter transcription, actives raise or lower the signal
Procedure, shortened: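 Transiently transfected HepG2, endogenous TF-driven reporters, 24 h dosing. Readout: RT-PCR plus capillary electrophoresis of fluorescent reporter fragments. Gain or loss of signal fitted bidirectionally against DMSO baseline.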

[13] = ATG_M_61_CIS: Attagene CIS-FACTORIAL HepG2 Assay for M61 Transcription Factor (Internal Marker) (AID 2282937); conditions: HepG2 Attagene CIS-FACTORIAL M61 internal marker reporter; actives raise or lower the signal
Procedure, shortened: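 HepG2 cells transiently transfected with cis-element-driven multiple reporter transcription units, dosed for 24 h. Reporter mRNA measured by RT-PCR, 6-FAM primer-extension labelling, HpaI digestion and capillary electrophoresis; bidirectional fit versus DMSO baseline.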

[14] = ATG_EGR_CIS: Attagene CIS-FACTORIAL HepG2 Assay for human Early Growth Response 1 (EGR1) (AID 2282938); conditions: HepG2 Attagene CIS-FACTORIAL EGR reporter mRNA; actives raise or lower the signal
Procedure, shortened: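 HepG2 cells transiently transfected with cis-promoter-driven multiplexed reporter transcription units; reporter mRNA measured 24 h after compound dosing by RT-PCR, 6-FAM primer extension, HpaI digestion and capillary electrophoresis. Bidirectional fit versus DMSO baseline.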

[15] = ATG_M_19_CIS: Attagene CIS-FACTORIAL HepG2 Assay for M19 Transcription Factor (Internal Marker) (AID 2282939); conditions: HepG2 Attagene CIS-FACTORIAL M19 internal marker reporter; actives raise or lower the signal
Procedure, shortened: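 Chemical-treated HepG2 (24 h) with MRTU constructs; reporter transcripts detected by fluorescent RT-PCR fragment analysis on capillary electrophoresis. Internal background marker, DMSO as baseline.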

[16] = ATG_ERE_CIS: Attagene CIS-FACTORIAL HepG2 Assay for Estrogen Response Element (ERE) (AID 2282940); conditions: HepG2 ERE cis-reporter, Attagene RNA transcript; actives raise or lower the signal
Procedure, shortened: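 Human liver cells (HepG2) bearing transiently transfected, promoter-regulated reporter units were exposed 24 h. Reporter mRNA induction was detected by capillary electrophoresis of labelled RT-PCR products and fitted bidirectionally to DMSO.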

[17] = ATG_Ets_CIS: Attagene CIS-FACTORIAL HepG2 Assay for human Erythroblast Transformation Specific (ETS) (AID 2282941); conditions: HepG2 ETS cis-reporter transcription, actives raise or lower the signal
Procedure, shortened: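 Endogenous transcription factor activity read as reporter mRNA via RT-PCR and capillary electrophoresis, with gain or loss fitted bidirectionally against DMSO. Human HepG2 liver cells, transiently transfected CIS reporter constructs, 24 h exposure.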

[18] = molecular target: Hepatocyte nuclear factor 3-beta (Homo sapiens) (UniProt Q9Y261); assay: ATG_FoxA2_CIS: Attagene CIS-FACTORIAL HepG2 Assay for human Forkhead box A2 (FOXA2) (AID 2282942); conditions: HepG2 cis-reporter transcription factor activity, 24 h; actives raise or lower the signal
Hepatocyte nuclear factor 3-beta (Homo sapiens), sequence (Q9Y261 whole entry, looked up): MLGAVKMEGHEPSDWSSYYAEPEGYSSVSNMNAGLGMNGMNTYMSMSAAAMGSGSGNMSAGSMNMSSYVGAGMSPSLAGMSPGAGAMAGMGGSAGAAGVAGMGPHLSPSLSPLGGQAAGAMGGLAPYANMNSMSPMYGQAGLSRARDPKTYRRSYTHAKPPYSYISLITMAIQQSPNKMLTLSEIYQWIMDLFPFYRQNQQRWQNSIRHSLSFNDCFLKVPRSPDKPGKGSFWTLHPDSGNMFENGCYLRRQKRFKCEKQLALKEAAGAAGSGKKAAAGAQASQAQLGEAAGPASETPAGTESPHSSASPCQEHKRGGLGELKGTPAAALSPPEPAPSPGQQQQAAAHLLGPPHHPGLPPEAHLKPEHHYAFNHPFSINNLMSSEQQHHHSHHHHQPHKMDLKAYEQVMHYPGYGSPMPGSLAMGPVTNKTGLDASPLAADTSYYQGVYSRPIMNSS
Procedure, shortened: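 HepG2 cells transiently transfected with multiple cis-regulated reporter transcription units, dosed for 24 h. Reporter mRNA measured by RT-PCR, 6-FAM labelling, HpaI digestion and capillary electrophoresis; bidirectional fitting against DMSO baseline.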

[19] = ATG_FoxO_CIS: Attagene CIS-FACTORIAL HepG2 Assay for human Forkhead box O (FoxO) (AID 2282943); conditions: HepG2 Attagene cis-reporter, FoxO element, mRNA; actives raise or lower the signal
Procedure, shortened: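 Transfected HepG2 reporter cells exposed to test chemical for 24 h; reporter RNA measured by reverse transcription, PCR and fluorescent capillary electrophoresis; curves fitted for increases and decreases against DMSO.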

[20] = ATG_GATA_CIS: Attagene CIS-FACTORIAL HepG2 Assay for human GATA Binding Protein (AID 2282944); conditions: HepG2 GATA cis-element reporter, Attagene multiplex mRNA; actives raise or lower the signal
Procedure, shortened: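 Transfected cis-reporter HepG2 cells were treated with chemicals for 24 hours. Total RNA was then converted to cDNA, amplified with reporter-specific primers and analysed by fluorescent capillary electrophoresis, using DMSO-treated wells as baseline.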

Measured: AC50

CCCCC(CC)COC(=O)CCCCC(=O)OCC(CC)CCCC (stereo not given)
active: [6] 87.3 µM
inactive: [1] | [2] | [3] | [4] | [5] | [7] | [8] | [9] | [10] | [11] | [12] | [13] | [14] | [15] | [16] | [17] | [18] | [19] | [20]

OCCC(F)(F)C(F)(F)C(F)(F)C(F)(F)C(F)(F)C(F)(F)F
active: [2] 154 µM | [3] 146 µM | [4] 145 µM | [5] 182 µM | [11] 136 µM | [16] 33.9 µM and 9.4 µM | [20] 125 µM
inactive: [1] | [2] | [3] | [4] | [5] | [6] | [8] | [9] | [10] | [11] | [12] | [13] | [14] | [15] | [17] | [19] | [20]

ClC1=C(Cl)C(Cl)(Cl)C(Cl)=C1Cl
inactive: [1] | [2] | [3] | [4] | [5] | [6] | [8] | [9] | [10] | [11] | [12] | [13] | [15] | [18] | [19] | [20]
active: [2] 11.9 µM | [3] 16.9 µM | [4] 11.1 µM | [5] 6.59 µM | [6] 8.81 µM | [10] 21.4 µM | [12] 6.36 µM | [14] 17.8 µM and 6.6 µM | [17] 17.7 µM and 16.2 µM | [19] 16.1 µM

CCCOc1sc(C(=O)N2CCC(c3cc(CN)ccc3F)CC2)c(C)c1Br
active: [1] 97.5 µM | [7] 3.7 µM | [16] 2.72 µM
inactive: [2] | [3] | [4] | [5] | [6] | [8] | [9] | [10] | [11] | [12] | [13] | [14] | [15] | [17] | [19] | [20]

O=C(O)c1ccccc1C(c1ccc(O)cc1)c1ccc(O)cc1
inactive: [1] | [2] | [3] | [4] | [5] | [6] | [7] | [8] | [9] | [10] | [11] | [12] | [13] | [14] | [15] | [17] | [18] | [19] | [20]
active: [6] 64.8 µM | [16] 62.7 µM [middle of 4 runs]

c1ccc2cc3c(ccc4ccccc43)cc2c1
active: [5] 1.7 µM and 1.25 µM and 3.19 µM | [7] 2.33 µM | [12] 1.59 µM and 4.58 µM and 2.65 µM | [14] 2.26 µM | [16] 2.82 µM [middle of 4 runs]
inactive: [1] | [2] | [3] | [4] | [5] | [7] | [8] | [9] | [10] | [11] | [12] | [13] | [14] | [15] | [17] | [18] | [19] | [20]

CCCCCCCCOC(=O)CCCCCCCCC(=O)OCCCCCCCC
inactive: [1] | [2] | [3] | [4] | [5] | [6] | [7] | [8] | [9] | [10] | [11] | [12] | [13] | [14] | [15] | [17] | [19] | [20]

COc1ccc([N+](=O)[O-])cc1N
inactive: [1] | [2] | [3] | [4] | [5] | [6] | [7] | [8] | [9] | [10] | [11] | [12] | [13] | [14] | [15] | [16] | [17] | [19] | [20]

Reference: PubChem BioAssay (EPA / NIEHS)
